WRN helicase inh: qHTS for Inhibitors of WRN Helicase; Bifunctional 3'-5' exonuclease/ATP-dependent helicase WRN (Homo sapiens), Q14191; WRN helicase unwinding, fluorescent forked duplex, kinetic; Potency, µM (highest dose often 114 µM), most hits filed as inhibitors; hit rate 0.46% among 360,000; note: nearly all actives have a fitted effect of over 55% in size
Target sequence (Q14191 whole entry, looked up): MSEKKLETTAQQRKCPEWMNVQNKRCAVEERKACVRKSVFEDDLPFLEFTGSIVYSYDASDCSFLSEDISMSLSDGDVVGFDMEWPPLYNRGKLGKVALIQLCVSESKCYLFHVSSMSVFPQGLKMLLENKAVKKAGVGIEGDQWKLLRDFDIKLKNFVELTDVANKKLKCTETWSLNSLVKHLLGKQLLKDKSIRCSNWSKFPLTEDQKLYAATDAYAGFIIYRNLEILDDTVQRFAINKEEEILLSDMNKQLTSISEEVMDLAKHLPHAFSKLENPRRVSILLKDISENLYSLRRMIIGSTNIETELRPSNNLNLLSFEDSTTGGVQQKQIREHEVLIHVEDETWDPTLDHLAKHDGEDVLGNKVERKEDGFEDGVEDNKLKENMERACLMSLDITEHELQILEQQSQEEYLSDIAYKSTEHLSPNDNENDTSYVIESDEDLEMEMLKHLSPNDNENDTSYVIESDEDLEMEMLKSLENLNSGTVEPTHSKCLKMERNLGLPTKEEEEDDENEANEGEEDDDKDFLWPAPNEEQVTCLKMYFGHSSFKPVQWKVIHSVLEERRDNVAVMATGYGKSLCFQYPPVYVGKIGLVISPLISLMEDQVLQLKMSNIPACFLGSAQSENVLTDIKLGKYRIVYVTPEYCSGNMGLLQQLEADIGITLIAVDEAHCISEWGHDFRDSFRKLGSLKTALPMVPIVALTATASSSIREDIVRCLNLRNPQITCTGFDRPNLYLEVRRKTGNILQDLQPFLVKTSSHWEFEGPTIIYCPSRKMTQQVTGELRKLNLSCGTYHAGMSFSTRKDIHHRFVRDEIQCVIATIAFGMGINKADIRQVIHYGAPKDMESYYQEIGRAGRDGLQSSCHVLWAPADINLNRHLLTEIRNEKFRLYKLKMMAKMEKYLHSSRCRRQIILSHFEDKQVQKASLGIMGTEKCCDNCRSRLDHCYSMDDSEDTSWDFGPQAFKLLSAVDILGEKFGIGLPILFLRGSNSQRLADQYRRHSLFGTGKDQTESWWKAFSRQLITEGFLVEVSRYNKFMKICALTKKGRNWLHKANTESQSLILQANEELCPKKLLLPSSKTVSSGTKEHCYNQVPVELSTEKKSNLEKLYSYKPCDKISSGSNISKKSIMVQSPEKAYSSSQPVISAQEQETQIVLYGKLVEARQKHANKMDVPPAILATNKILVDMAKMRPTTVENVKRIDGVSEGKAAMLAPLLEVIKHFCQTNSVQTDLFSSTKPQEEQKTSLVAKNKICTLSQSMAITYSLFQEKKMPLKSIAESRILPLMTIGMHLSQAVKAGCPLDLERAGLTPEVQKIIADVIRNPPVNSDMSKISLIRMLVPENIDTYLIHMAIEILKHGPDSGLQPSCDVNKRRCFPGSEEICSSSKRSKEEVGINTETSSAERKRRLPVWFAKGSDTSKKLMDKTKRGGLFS
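Kinetic fluorescence helicase assay: unwinding of a quenched forked DNA duplex (100 nM final) with 2 mM ATP final raises red fluorescence (525/598 nm). Compounds sat 15 min at room temperature with 20 nM WRN beforehand.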
Pol eta inh: qHTS for Inhibitors of Polymerase Eta | DNA polymerase eta (Homo sapiens), Q9Y253 | recombinant Pol eta, fluorescent DNA replication assay | Potency, µM (highest dose often 114 µM), most hits filed as inhibitors | hit rate 1.2% among 390,000 | AID 588591, 2011
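Fluorescent replication assay: 50 nM final substrate added after a 15 min room-temperature compound preincubation with 10 nM enzyme. Signal taken at 0 min and again at 10 min.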
POLB inh: qHTS Assay for Inhibitors of DNA Polymerase Beta; P06746; Pol beta primer extension/strand displacement, fluorescence kinetic; Potency, µM (highest dose often 114 µM), most hits filed as inhibitors; hit rate 1.3% among 340,000; AID 485314, 2010
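Reaction started by 50 nM substrate onto compound-treated Pol beta (10 nM, 15 min preincubation, room temperature); plates read at 0 min and 10 min. Normalized concentration-effect data fitted by four-parameter Hill equation.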
Pol iota inh: qHTS for Inhibitors of Polymerase Iota. Potency, µM (doses to about 115 µM), actives largely listed as inhibitors. DNA polymerase iota (Homo sapiens), Q9UNA4. AID 588590, 2011. Pol iota fluorescent replication assay, 10 min. hit rate 1% among 390,000
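Fluorescent replication assay read twice, at 0 min and 10 min after adding 50 nM (final) substrate. Enzyme (10 nM) and compounds were first incubated 15 min at room temperature; enzyme-free buffer wells were negative controls.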
Pol kappa inh: qHTS for Inhibitors of Polymerase Kappa. DNA polymerase kappa (Homo sapiens), Q9UBT6. hit rate 0.53% among 400,000. Potency, µM (titrated, usually from 107 µM), actives largely listed as inhibitors. purified Pol kappa, fluorescent DNA synthesis assay, 10 min
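Readout: fluorescence, taken kinetically at 0 and 10 min. Conditions: 10 nM Pol kappa, 15 min RT compound preincubation, 50 nM substrate final. Controls: enzyme-free buffer wells.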
PI5P4Ka inh: qHTS for Inhibitors of phosphatidylinositol 5-phosphate 4-kinase (PI5P4K); max response, %; PI5P4Kalpha enzyme, ADP-Glo luminescence, 60 min; hits give low values; hit rate 1.2% among 330,000; AID 652105, 2013; active = max response of -50% or lower; inconclusive = between -30% and -50%; inactive = -30% or higher; note: value at the top dose of about 77 µM
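Enzyme plus substrate dispensed, test compounds pinned in, then ATP (5 microM final) added. After 60 min at RT, ADP-Glo reagent 1 for 45 min and reagent 2 for 30 min preceded luminescence imaging.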
Hits are given with their value; . = inactive; ? = inconclusive; / = no result shown; [ ] = another dose, or the depositor's remark. Only some compounds are listed: those with a hit (about 2.8% of all), similar ones and a draw of the others. Unless noted, calls come from the whole dose curve; as a rule, active = well fitted curve in the direction sought with a large enough effect; inconclusive = small, poorly fitted or top-dose-only effect, or another doubt; inactive = no such curve, though single readings can be large; an effect the other way counts as inactive or inconclusive.

SMILES | WRN helicase inh | Pol eta inh | POLB inh | Pol iota inh | Pol kappa inh | PI5P4Ka inh
COc1cc(/C=C2\SC(=S)N(C(C(=O)O)c3ccccc3)C2=O)ccc1O (centres undefined) | 50µM | ? | ? | 28µM | . | .
CCCCOC(=O)n1c(=S)oc2cc(Cl)ccc21 | . | . | . | . | . | -55
CC(C)(C)c1ccc(OCC(=O)Nc2ccc(C(=O)Nc3ccccc3C(=O)O)cc2)cc1 | ? | 79µM | . | . | . | ?
O=C(N/N=C/c1cc([N+](=O)[O-])ccc1O)c1ccc(COc2ccc3c(c2)CCC3)o1 | . | . | . | . | . | -56
O=C(C[n+]1cccc2cc(Cl)ccc21)c1ccc(Br)cc1 | / | / | / | . | . | /
CCOc1cc(/C=C2\C(=O)ON=C2c2ccccc2)ccc1OC | . | . | . | ? | . | -63
O=C(O)CS(=O)(=O)c1ccc(Oc2ccc(S(=O)(=O)CC(=O)O)cc2)cc1 | . | . | . | . | . | /
Cc1c(NC(=O)c2cc([N+](=O)[O-])ccc2N2CCOCC2)cccc1-c1nc2ccccc2o1 | / | . | . | 22µM | . | /
Cc1ccc(C(=O)Nc2ccc(Br)cc2)cc1S(=O)(=O)N1CCOCC1 | / | . | . | . | . | /
COc1cccc(/C=N/Nc2nc(Nc3ccc([N+](=O)[O-])cc3)nc(N3CCCC3)n2)c1O | 50.1µM | 22.4µM | ? | ? | 14.1µM | ?
CC(=O)Nc1ccc(S(=O)(=O)CC(=O)CS(=O)(=O)c2ccc(NC(C)=O)cc2)cc1 | .[11.6 µM] | 35µM | / | / | / | .
O=C(CCc1nc2ccccc2c(=O)[nH]1)N1CCCc2ccccc21 | .[11.6 µM] | 50µM | / | . | . | .
Cc1ccc2c(c1)Oc1ccc(NC(=O)CCl)cc1C(=O)N2 | . | 79µM | . | . | . | .
Cc1ccc(-c2nc3ccccc3[nH]2)cc1NC(=O)COc1cccc(C)c1C | / | . | . | 89µM | . | /
C/C(N)=C(/C#N)C(=O)COC(=O)c1ccccc1C(=O)c1ccc(C)cc1 | . | . | . | . | . | .
CC(C)Cn1c(-c2ccco2)nc2c(c(=O)c3ccccc3n2C)c1=O | / | / | 40µM | / | / | /
CCCCN1C(=O)C(CC(=O)NCCc2ccccn2)CC(C(=O)N(CC)CC)=C1C (centres undefined) | . | . | / | / | / | .
COc1cc(OC)c(OC)cc1/C=C/c1nc2cc3ccccc3cc2c(=O)n1-c1ccc(F)cc1F | / | . | ? | . | . | /
COc1cc(/C=C2\C(=O)ON=C2c2ccccc2)cc(Cl)c1O | ? | . | . | ? | . | -67
COc1cc(NC(=O)Cn2c(-c3cncs3)nc3ccccc32)cc(OC)c1OC | . | . | . | . | . | /
COc1ccc(OC)c(NC(=O)COC(=O)c2c3c(nc4ccccc24)CCCC3)c1 | . | . | . | . | . | /
COc1ccc(NS(=O)(=O)c2cc3[nH]c(=O)c(=O)[nH]c3cc2C)cc1Cl | / | . | . | . | . | /
Cc1ccc(OCC(=O)Nc2cc(NC(=O)COc3ccc(C)cc3)cc(C(=O)O)c2)cc1 | . | . | . | ? | . | .
NC(=S)N/N=C/c1ccc(-c2ccc([N+](=O)[O-])cc2)o1 | . | . | . | . | . | -55.9
O=C1N/C(=N\S(=O)(=O)Cc2ccccc2)S/C1=C/c1cccc([N+](=O)[O-])c1 | .[11.6 µM] | 50.1µM | . | ? | . | ?
SMILES | WRN helicase inh | Pol eta inh | POLB inh | Pol iota inh | Pol kappa inh | PI5P4Ka inh
CC(=O)N1c2ccc(S(=O)(=O)NCC3CCC(C(=O)Nc4cccc(C)c4C)CC3)cc2CC1C (centres undefined) | / | . | 22.4µM | ? | . | /
CCCCn1c(SCC(=O)c2ccc(OC)cc2OC)nc2cc(S(N)(=O)=O)ccc21 | ? | 25µM | 40µM | 45µM | ? | -54
N#C/C(=N\Nc1cccc(C(F)(F)F)c1)C(=O)c1ccsc1 | . | . | . | . | . | .
CCOC(=O)C1CCN(c2nc3c(S(=O)(=O)c4ccccc4)nnn3c3ccsc23)CC1 | / | . | . | . | . | /
CC1=CC(=O)c2c(O)ccc(O)c2C1=O | / | / | 1.8µM | / | / | /
Cc1ccc(S(=O)(=O)c2cn(C)c3cc(N4CCOCC4)c(F)cc3c2=O)c(C)c1 | / | . | . | . | . | /
CC1(C)Cc2c(sc3ncn4c(=S)[nH]nc4c23)CO1 | . | . | . | ? | . | -53
c1ccc(-c2nn3c(Cn4nnc5ccccc54)nnc3s2)nc1 | . | 79µM | 18µM | ? | ? | /
Cc1ccc(C)c(NC(=O)CSc2ncc3c(n2)-c2cc(Cl)ccc2N(Cc2ccccc2F)S3(=O)=O)c1 | / | . | . | . | . | /
Cc1cc(=O)oc2c(CN3CCCC3)c(O)c(Cl)cc12 | . | ? | ? | . | . | .
O=C(Nc1cccc(F)c1)N1CCCCCC1 | . | . | . | . | . | .
CCCCn1c(N)c(N(CC(C)C)C(=O)c2oc3ccc(Br)cc3c2C)c(=O)[nH]c1=O | .[11.6 µM] | 79µM | / | ? | . | ?
COc1cc(-c2c(C#N)c(N)nc3[nH]c(=S)[nH]c(=O)c23)ccc1O | . | . | . | ? | . | -67.3
C=C(NC(=O)C(=C)NC(=O)c1csc(C2=NC3c4csc(n4)C4NC(=O)c5csc(n5)C(C(C)(O)C(C)O)NC(=O)C5CSC(=N5)C(=CC)NC(=O)C(C(C)O)NC(=O)c5csc(n5)C3(CC2)NC(=O)C(C)NC(=O)C(=C)NC(=O)C(C)NC(=O)C(C(C)CC)NC2C=Cc3c(C(C)O)cc(nc3C2O)C(=O)OC4C)n1)C(N)=O (centres undefined) | / | / | / | / | . | /
CCc1ccc(OCC(=O)N(Cc2ccc(C(C)C)cc2)C2CCS(=O)(=O)C2)cc1 (centres undefined) | / | . | . | . | . | /
Cc1ccc(NC(=O)CN2C(=O)C(c3ccc(F)cc3)=NC2(C)C)c(C)c1 | / | / | . | . | . | /
CC[n+]1c(C)sc2c(C)cc(C)cc21 | . | . | . | ? | . | .
Cc1cn([C@H]2C[C@H](O)[C@@H](CNCc3cccn3-c3nccs3)O2)c(=O)[nH]c1=O | . | . | / | / | / | .
CCOC(=O)C1CCCN(S(=O)(=O)CCNC(=O)c2cccc(OC)c2)C1 (centres undefined) | . | . | / | . | . | .
Cc1cc(C)cc(OCC(=O)Nc2ccc(-n3cnnn3)cc2)c1 | . | . | / | 32µM | . | .
O=C(NCC(c1ccco1)N1CCCCC1)c1ccc(S(=O)(=O)Nc2ccccc2Cl)cc1 (centres undefined) | . | . | / | . | . | .
O=C(Nc1ccc(Nc2ccncc2)cc1)c1ccc(Nc2ccnc3ccc([N+](=O)[O-])cc23)cc1[N+](=O)[O-] | . | ? | ? | . | . | -54
O=C(NCCCO)Nc1ccc2nc(-c3ccco3)c(-c3ccco3)nc2c1 | / | / | 1.78µM | / | / | /
CCc1cccc(NC(=O)C(Cc2ccccc2)NS(=O)(=O)c2ccc3c(c2)c(=O)n(C)c(=O)n3C)c1 (centres undefined) | / | . | . | . | . | /
O=C(Nc1ccc(C2=NCCN2)cc1)c1ccc(Cl)c(C(=O)Nc2ccc(C3=NCCN3)cc2)c1 | / | / | 50µM | / | / | /
O=S(=O)(Nc1cc(Sc2cccc3cccnc23)c(O)c2ccccc12)c1ccc(F)cc1 | 22µM | . | . | ? | . | .
O=[N+]([O-])c1cccc(/C=N/Nc2nccnc2Cl)c1 | . | . | . | . | . | /
COCCn1c(=O)c(-c2cccc(C#N)c2)nc2cnc(N3CCN(C)CC3)nc21 | / | / | / | / | . | /
